For this assay, the target named is Luciferin 4-monooxygenase (Photinus pyralis) (UniProt P08659).

Only a part of the results of these assays is listed, not drawn at random. Activity calls are given as the source filed them. No cut-off for these calls is given here.

Sequence of Luciferin 4-monooxygenase (Photinus pyralis) (P08659 whole entry): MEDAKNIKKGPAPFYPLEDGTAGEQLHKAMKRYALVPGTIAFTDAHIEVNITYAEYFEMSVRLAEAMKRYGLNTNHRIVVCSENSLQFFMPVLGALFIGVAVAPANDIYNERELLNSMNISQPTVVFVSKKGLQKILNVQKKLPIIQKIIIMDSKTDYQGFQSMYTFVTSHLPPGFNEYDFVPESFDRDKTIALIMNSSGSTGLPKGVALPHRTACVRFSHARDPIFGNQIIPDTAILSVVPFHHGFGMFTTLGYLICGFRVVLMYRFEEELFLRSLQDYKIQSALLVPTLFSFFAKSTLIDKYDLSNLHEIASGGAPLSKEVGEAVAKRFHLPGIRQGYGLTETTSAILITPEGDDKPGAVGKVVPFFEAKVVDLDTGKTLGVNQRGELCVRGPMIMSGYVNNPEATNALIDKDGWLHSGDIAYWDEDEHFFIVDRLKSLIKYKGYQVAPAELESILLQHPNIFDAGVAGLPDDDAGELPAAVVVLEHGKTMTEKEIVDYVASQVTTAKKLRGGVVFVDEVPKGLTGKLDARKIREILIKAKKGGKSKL

For the molecule `CC(O)[C@@H]1NC(=O)[C@H](CCCCN)NC(=O)[C@@H](Cc2c[nH]c3ccccc23)NC(=O)[C@H](Cc2ccccc2)NC(=O)[C@@H](NC(=O)[C@H](N)Cc2ccccc2)CSSC[C@@H](C(=O)N[C@H](CO)[C@@H](C)O)NC1=O` (stereo partly specified), the Potency result is “inactive”.
